Experiment [1] has as its system XIP peptide (Xip251-270) binding. Put plainly: XIP fragment 251-270 binding compounds – biochemical, small-molecule microarray, fluorescence 635/667 nm, 0.1 µg/mL protein, primary screen (AID 1182). The note with it: fluorescent protein binding, 635 nm, higher = more signal, called active from +8 up or from −8 down.
The next experiment relates to XIP peptide (Xip251-270). Put plainly: compounds binding XIP fragment 251-270 – biochemical, small-molecule microarray, fluorescence 635/667 nm, 0.5 µg/mL protein, primary screen (AID 1183). Particulars: fluorescence 635 nm, higher = more signal.
The nature of experiment [2]: blood-stage malaria parasite viability loss – strain 3D7, DAPI fluorescence, 100 nL, primary screen (AID 1184).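 Further: parasites grown inside human red blood cells in medium with human serum.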 The note with it: P. falciparum 3D7 growth, 3 d, higher = more signal.
Experiment [3] deals with Homeobox protein Hox-A13 (Mus musculus) (UniProt Q62424). In words: disruptors of Hoxa13 oligonucleotide interaction – biochemical, fluorescence polarization, labeled oligonucleotide, primary screen (AID 1185). Particulars: Hoxa13:DNA binding, 15 min, higher = more signal, called active from +8 up or from −8 down.
Homeobox protein Hox-A13 (Mus musculus), sequence (Q62424 whole entry, looked up): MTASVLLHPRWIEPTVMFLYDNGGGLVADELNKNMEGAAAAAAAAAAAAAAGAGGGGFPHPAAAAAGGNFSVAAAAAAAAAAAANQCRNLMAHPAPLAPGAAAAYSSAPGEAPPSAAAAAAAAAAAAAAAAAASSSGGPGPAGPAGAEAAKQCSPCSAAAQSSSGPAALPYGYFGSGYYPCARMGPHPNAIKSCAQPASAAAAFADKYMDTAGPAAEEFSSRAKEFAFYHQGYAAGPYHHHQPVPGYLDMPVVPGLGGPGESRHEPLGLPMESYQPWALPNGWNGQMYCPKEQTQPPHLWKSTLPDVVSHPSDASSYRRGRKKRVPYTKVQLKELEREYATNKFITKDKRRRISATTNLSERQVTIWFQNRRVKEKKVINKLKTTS
A short description of experiment [4]: blockers of DNA damage checkpoint Chk1 activation – imaging, HeLa, hydroxyurea, phospho-Chk1 antibody, percent positive cells, primary screen (AID 1186). Particulars: hydroxyurea-induced phospho-Chk1 immunofluorescence imaging, higher = more signal.
A short description of experiment [5]: blockers of DNA damage checkpoint Chk1 activation – imaging, HeLa, hydroxyurea, phospho-Chk1 nuclear intensity, primary screen (AID 1187). Particulars: hydroxyurea-induced phospho-Chk1 immunofluorescence imaging, higher = more signal.

This is an account of results in PubChem BioAssay.

Activity calls are given as the source filed them. Unless noted, how the calls were made is not given here.

As for `C=CCN1C(=O)[C@@]2(Cc3ccccc3)N=C(c3ccc(OCCCO)cc3)O[C@H]2c2ccccc21`, the composite z-score is 1.67 (inactive) in experiment [1] and 0.79 with XIP peptide (Xip251-270). Moreover, the z-score in experiment [2] is -1.92; in experiment [3], -0.611 (inactive); in experiment [4] it was -0.0856 (inactive); in experiment [5], -0.138 (inactive).
Turning to `CO[C@H]1COC(=O)[C@@H](C)NC(=O)CC=C[C@@H](C)[C@H](OC)COC(=O)CC=C[C@@H]1C`, the results for the composite z-score (in experiment [1]; with XIP peptide (Xip251-270)) were 0.649 (inactive) and 0.517, respectively. Also, the z-score was -0.243 in experiment [2] and 0.334 (inactive) in experiment [3].
On to `C=C(CCCC)/C(=C/C[C@H](OC(=O)c1ccncc1)c1cccc(OCCO)c1)c1cc(C(=O)OC)ccc1OC`, for which the composite z-score is 2.08 (inactive) in experiment [1] and 0.305 in the experiment on XIP peptide (Xip251-270). Further, the z-score in experiment [2] was -3.26; in experiment [3], -4.52 (inactive); in experiment [4], -0.433 (inactive); in experiment [5] it was -0.355 (inactive).
In the case of `O=C(CS)NCCCCCCNC(=O)[C@@H]1C[C@@H]2C(=O)N[C@@H](Cc3ccccc3)C(=O)N2[C@@H]1c1ccc(O)cc1`, the composite z-score is 0.794 (inactive) in experiment [1] and 0.811 in the experiment with XIP peptide (Xip251-270). The z-score in experiment [2] is -1.02; in experiment [3], -2.14 (inactive); in experiment [4], -0.0496 (inactive); in experiment [5] it was 0.23 (inactive).
In the case of `COc1ccc(-c2ccccc2[C@@H]2N[C@H](C(=O)O)CC[C@H]2C)cc1`, the figures for the composite z-score (in experiment [1]; with XIP peptide (Xip251-270)) were 0.351 (inactive) and 0.0228, respectively. Besides, the z-score was -0.907 in experiment [2] and 1.08 (inactive) in experiment [3].
As for `O=C1OCC=C[C@H]2OC34C=CCN(Cc5ccccc5)C(=O)[C@H]3N(CCO)C(=O)[C@@H]4[C@@H]12` (stereo partly drawn), the composite z-score in experiment [1] is -0.132 (inactive); in the experiment on XIP peptide (Xip251-270), 0.666. The z-score is 0.438 in experiment [2], -4.18 (inactive) in experiment [3], 0.373 (inactive) in experiment [4] and 0.252 (inactive) in experiment [5].
As to `CCN1C(C)=C(C(=O)OC)[C@@H](c2ccccc2)N2C(=O)[C@](O)(C(=O)OC)[C@@H](c3ccccc3)C(C(=O)c3ccccc3)=C12`, the composite z-score was -0.176 (inactive) in experiment [1] and 0.283 with XIP peptide (Xip251-270). The figures for the z-score in experiment [2] and in experiment [3] were 0.245 and -4.23 (inactive), respectively.
For `C[C@@H]1NC(=O)[C@H](Cc2ccccc2)NC(=O)[C@@]23C(=O)N[C@@H](Cc4ccccc4)C2[C@H](C)[C@@]2(C)O[C@H]2C3/C=C/C/C=C\CNC1=O` (stereo partly drawn), the composite z-score in experiment [1] is -0.138 (inactive); with XIP peptide (Xip251-270), 0. In addition, the z-score in experiment [2] was -0.5; in experiment [3] it was -6.67 (inactive); in experiment [4], 0.4 (inactive); in experiment [5], 0.374 (inactive).
In the case of `C=CCN1C(=O)[C@]2(O[C@H](CCn3cc(CCO)nn3)[C@@H]([Si](C)(C)c3ccc(OC)cc3)[C@@H]2C)c2cc(NC(=O)c3ccc(OC)cc3)ccc21`, the composite z-score in experiment [1] was 1.02 (inactive); in the experiment with XIP peptide (Xip251-270), 0.18. In addition, the z-score is -2.84 in experiment [2], -4.21 (inactive) in experiment [3], -0.798 (inactive) in experiment [4] and -0.823 (inactive) in experiment [5].
Turning to `Cc1ccc(N2C(=O)c3ccccc3[C@](C)(C(=O)O)[C@@H]2c2ccc(CO)cc2)nc1`, the composite z-score in experiment [1] was -0.235 (inactive); in the experiment on XIP peptide (Xip251-270) it was -1.16. The z-score in experiment [2] is -0.63; in experiment [3], -0.0226 (inactive); in experiment [4], 0.153 (inactive); in experiment [5], 0.522 (inactive).
`CCN1C(C)=C(C(=O)OC)[C@@H](c2ccccc2)N2C(=O)[C@@]3(C(=O)OC)O[C@@]12[C@@H]1C(=O)CCC[C@@H]13`: the composite z-score in experiment [1] is -0.147 (inactive); in the experiment with XIP peptide (Xip251-270), -1.03. The z-score in experiment [2] was -0.625; in experiment [3], -0.386 (inactive).
Regarding `C#CCCCON=C1C[C@@H](O)[C@@H](O)[C@@H]2[C@@H]3C(=O)N(Cc4ccc5c(c4)OCO5)C(=O)[C@@H]3CC[C@@H]12`, the composite z-score in experiment [1] is 0.32 (inactive); with XIP peptide (Xip251-270) it was 0.104. In addition, the z-score in experiment [2] is -0.0159; in experiment [3], -0.476 (inactive).
Take `CO[C@H]1COC(=O)[C@@H](Cc2ccccc2)NC(=O)[C@@H](C)COC(=O)CC=C[C@@H]1C`: the composite z-score is -0.404 (inactive) in experiment [1] and 0.43 in the experiment with XIP peptide (Xip251-270). In addition, the results for the z-score in experiment [2] and in experiment [3] were -0.0923 and -0.866 (inactive), respectively.
For `CCc1cccc(NC(=O)O[C@H]2[C@H](OC(=O)Nc3ccccc3)[C@@H](OC(=O)Nc3ccccc3)[C@@H](OC)O[C@@H]2CO)c1`, the composite z-score in experiment [1] is 0.652 (inactive); in the experiment with XIP peptide (Xip251-270) it was 0.886. For the same compound, the z-score in experiment [2] is -2.16; in experiment [3] it was -5.07 (inactive); in experiment [4] it was -0.235 (inactive); in experiment [5], -0.0949 (inactive).
`C=CCC(OC(C)=O)[C@@H]1[C@@H](N(Cc2cccc3ccccc23)C(=O)Cc2ccc(F)cc2)c2cc(OCCCO)ccc2N1C(=O)Cc1ccc2ccccc2c1` (stereo partly drawn): the composite z-score is -0.741 (inactive) in experiment [1] and 0.57 with XIP peptide (Xip251-270). The z-score in experiment [2] was -1.17; in experiment [3], -0.474 (inactive); in experiment [4] it was -0.579 (inactive); in experiment [5] it was -0.516 (inactive).
For `C=C(COC)C(=O)CC[C@H](OC(=O)c1ccccc1-c1ccccc1C(=O)O)c1cccc(OCCO)c1`, the composite z-score was 0.437 (inactive) in experiment [1] and 0.569 in the experiment on XIP peptide (Xip251-270). The z-score in experiment [2] was -0.034; in experiment [3], -4.76 (inactive); in experiment [4], 0.369 (inactive); in experiment [5], 0.258 (inactive).
On to `C[C@H]1COC(=O)[C@@H]2CCCN2C(=O)[C@@H](C)COC(=O)[C@@H]2CCCN2C1=O`, for which the composite z-score in experiment [1] is -0.0153 (inactive); with XIP peptide (Xip251-270), 0.454. Moreover, the z-score is -0.12 in experiment [2] and -5.05 (inactive) in experiment [3].
